From PubChem BioAssay (Tox21) come the findings set out here.

Results filed as inconclusive are left out. Values without a mark were called inactive. Calls of active or inactive are those of the source. Calls follow the shape of the full dose curve.
% is scaled to controls: 0 for no effect and ±100 for the full control effect.

This test can be described thus: qHTS assay to identify small molecule agonists or antagonists of the thyroid stimulating hormone receptor (TSHR) signaling pathway - wild type cell line counter screen (AID 1259384). The note with it: HEK293 wild type, cAMP HTRF counter-screen, stronger effect = higher value; series mostly up to 92.4 µM; cAMP activity change: at the top concentration. The source says:
U.S. Tox21 Program National Center for Advancing Translational Sciences [NCATS] NIH Chemical Genomics Center [NCGC] U.S. Environmental Protection Agency [EPA] National Institutes of Environmental Health Sciences [NIEHS] National Toxicology Program [NTP] U.S. Food and Drug Administration [FDA] Tox21 Assay Overview: TSHR is the receptor for thyrotropin (thyroid stimulating hormone or TSH), a member of the glycoprotein hormone family. TSH is released by the anterior pituitary gland and is the main regulator of thyroid gland growth and development. Upon binding circulating thyrotropin, a G-protein signal cascade activates adenylyl cyclase and […] cAMP concentration is increased. cAMP is a key second messenger involved extensively in cellular signal transduction pathways associated with the majority of G-protein coupled receptors (GPCRs). The activation of these GPCRs by neurotransmitters, lipids, nucleotides, peptides and hormones results in the activation or the inhibition of plasma membrane-bound adenylate cyclase through heterotrimeric G-proteins. A cell-based TSHR-Hek293 assay can be used to identify TSHR agonists. To eliminate the false positive compounds identified from screening a cell-based TSHR-Hek293 cell line, cAMP assay in a wild type Hek293 cells was used as a counter screening.
Tox21 Assay Protocol Summary: Hek293 cells (wild type) were dispensed at 800 cells/4 uL/well in 1536-well white plates using a Multidrop dispenser. After the assay plates were incubated at a 37 C/5% CO2 incubator for 18 hrs, 23 nL of compounds dissolved in DMSO, positive controls or DMSO only was transferred to the assay plate by a pin tool, followed by 1 ul medium containing Ro20-1724. After 30 min of incubation at room temperature, 2.5 ul/well of cAMP-d2 and 2.5 ul/well of anti-cAMP-cryptate were added respectively into the assay plates using a Flying Reagent Dispenser. The plates were incubated at room temperature for 1 hr. The fluorescence intensity in the plates was measured using an Envision plate reader. Each test compound was measured at 15 concentrations and in triplicates.
Consider `CO[C@H]1O[C@H](CO)[C@@H](O)[C@H](O)[C@H]1O`, for which the “cAMP activity change” value was 6.07%. As to `O=C(/C=C/c1ccccc1)OCCCc1ccccc1`, the “cAMP activity change” value was 3.97%. For the compound `CC1CN(c2cc3c(cc2F)c(=O)c(C(=O)O)cn3-c2ccc(F)cc2F)CCN1` (stereo not given), the cAMP activity change was -5.92% [at 8.39 µM]. As to `CCCOC(=O)c1ccc(N)cc1`, the “cAMP activity change” value is -5.85% [at 42.5 µM].

`CCCCC(CC)C(=O)OCCOCCOCCOCCOC(=O)C(CC)CCCC` (stereo not given): the “cAMP activity change” value was -2.2%. Turning to `CCCC1C(CC)=CC(CC)=CN1c1ccccc1` (stereo not given), the “cAMP activity change” value is -6.58%. `CC(Cl)C(Cl)Cl` (stereo not given): the “cAMP activity change” value is -0.306%.

In the case of `Cc1ccnc2ccccc12`, the “cAMP activity change” value was -5.04%. On to `CC(C)(O)c1ccccc1CC[C@@H](SCC1(CC(=O)O)CC1)c1cccc(/C=C/c2ccc3ccc(Cl)cc3n2)c1`, for which the “cAMP activity change” value is -0.265% [at 42.5 µM].

Take `C=CCCCCCCCCCCCCCCCC`: the cAMP activity change is -0.74% [at 8.39 µM]. Turning to `CSc1ccc(Oc2ccc(S(N)(=O)=O)cc2CN(C)C)cc1C`, the “cAMP activity change” value is -1.75%. Turning to `N#C/C(=C1/SC[C@@H](c2ccc(Cl)cc2Cl)S1)n1ccnc1`, the “cAMP activity change” value is 0.764% [at 42.5 µM]. Turning to `Nc1nc(Cl)nc2c1ncn2[C@@H]1O[C@H](CO)[C@@H](O)[C@@H]1F`, the “cAMP activity change” value was -0.52% [at 42.5 µM]. For `Cc1cc(OI)c(C(C)C)cc1-c1cc(C(C)C)c(OI)cc1C`, the “cAMP activity change” value was -0.371% [at 42.5 µM]. Turning to `COCc1c(C(C)C)nc(C(C)C)c(/C=C/[C@@H](O)C[C@@H](O)CC(=O)O)c1-c1ccc(F)cc1`, the result was inactive.

With `O=C(O)C(Cc1cc(I)c(O)c(I)c1)c1ccccc1` (stereo not given), the “cAMP activity change” value was 7.21% [at 42.5 µM]. The same measure, in the same setting: to `CCCOC(=O)c1ccc(C(=O)OCCC)nc1` belongs -1.3%; to `CNC(=O)N(c1ccccc1)c1ccccc1`, -2.69%.

Consider `CCOC(=O)CC(=O)C(=O)OCC`, for which the “cAMP activity change” value is 8.58%. Regarding `O=C(O)c1cccc(O)c1`, the “cAMP activity change” value was -0.621%. For `CC(=N\O)/C(C)=N/O`, the “cAMP activity change” value was 4.93%. On to `CCCc1c(OCCCOc2ccc(OCC(=O)O)cc2)ccc(C(C)=O)c1O`, for which the “cAMP activity change” value was -1.46%. In the case of `C[Si](NC1CCCCC1)(NC1CCCCC1)NC1CCCCC1`, the “cAMP activity change” value was 2.86%. Consider `Cc1ccc(/C=N/n2c(-c3ccccc3)csc2=S)cc1`, for which the “cAMP activity change” value is 2.64% [at 42.5 µM]. Turning to `CCC(=O)Oc1ccc(/C(CC)=C(\CC)c2ccc(OC(=O)CC)cc2)cc1`, the “cAMP activity change” value is 5.68%. As for `CO[C@H]1C=CO[C@@]2(C)Oc3c(C)c(O)c4c(O)c(c5c(c4c3C2=O)=NC2(CCN(CC(C)C)CC2)N=5)NC(=O)/C(C)=C\C=C/[C@H](C)[C@H](O)[C@@H](C)[C@@H](O)[C@@H](C)[C@H](OC(C)=O)[C@@H]1C`, the “cAMP activity change” value was -3.21%.

Take `COC(=O)c1cc(Cl)ccc1NS(=O)(=O)C(F)(F)F`: the “cAMP activity change” value is 5.11% [at 42.5 µM]. On to `COc1ccc([C@@H]2Sc3ccccc3NC(=O)[C@@H]2O)cc1`, for which the “cAMP activity change” value is 1.07% [at 42.5 µM].

As for `CC(=O)Nc1ccc(N)cc1`, the “cAMP activity change” value is -8.63%.

Consider `CC(=O)CC(c1ccc([N+](=O)[O-])cc1)c1c(O)c2ccccc2oc1=O` (stereo not given), for which the “cAMP activity change” value was 6.57% [at 42.5 µM]. In the case of `NC(=O)Nc1ccc(Cl)c(Cl)c1`, the “cAMP activity change” value was 0.642%. Take `Oc1cc(O)c(Cl)cc1Cl`: the “cAMP activity change” value was -0.167%. Turning to `OC(CCCN1CCCCC1)(c1ccccc1)c1ccccc1`, the “cAMP activity change” value is 0.205% [at 42.5 µM]. Regarding `Cc1nc2ccccc2s1`, the “cAMP activity change” value is 7.27%. `CC(COc1ccc(C(C)(C)C)cc1)OS(=O)OCCCl` (stereo not given): the “cAMP activity change” value is -0.766%. As for `CN1Cc2cc(C(=O)N3CCC(C4CCNCC4)CC3)ccc2N[C@@H](CC(=O)O)C1=O`, the “cAMP activity change” value was -7.24% [at 42.5 µM]. On to `CC(=O)Nc1ccccc1C`, for which the “cAMP activity change” value was -0.285%. On to `CC(C)(C)C(=O)C(Oc1ccc(Cl)cc1)n1ccnc1` (stereo not given), for which the “cAMP activity change” value was 4.87% [at 42.5 µM].

For the compound `CC1CC(=O)NN=C1c1ccc(NCC(C)(C)NCC(O)COc2cc(Cl)ccc2C#N)cc1` (stereo not given), the “cAMP activity change” value is 2.76% [at 42.5 µM]. With `CCCCCCOC(=O)C(C)C`, the “cAMP activity change” value is 0.574%.
